This note sets out measurements from PubChem BioAssay AID504434 (National Center for Advancing Translational Sciences (NCATS), 2011).

Each structure is given as a SMILES string. Results filed as inconclusive are left out. The source made the active and inactive calls. Calls follow the shape of the dose curve; as a rule, active = well fitted curve in the direction sought with a large enough effect; inconclusive = small, poorly fitted or top-dose-only effect, or effect the other way, or another doubt; inactive = no such curve, though single readings can be large or run the other way.

The nature of this assay: Secondary Assay for lipid storage modulators: AML12 cell LDSA assay for probe SAR. The following applies: AML12 lipid droplet accumulation, BODIPY 493/503 imaging, oleate. The source says: NIH Molecular Libraries Probe Production Centers Network [MLPCN] NIH Chemical Genomics Center [NCGC] MLPCN Grant: 1 R03 MH085686-01 Assay Submitter (PI): Beller, Mathias; Max-Planck-Institut fur Biophysikalische Chemie NCGC Assay Overview: Storing lipids as a reservoir for energy or the anabolism of elementary metabolites is a common feature of probably all cells and is conserved from bacteria to humans. The universal cellular lipid storage organelle is the so-called lipid storage droplet (LD). Although ubiquitous, LDs share a simple structure composed of a hydrophobic core that harbors the storage lipids, which is shielded by a droplet-specific phospholipid monolayer to which proteins are attached. The current model of LD biogenesis involves an incorporation of the lipid core into the membrane leaflets of the endoplasmic reticulum (ER) followed by a subsequent budding-like maturation of a LD, which ultimately pinches off. […]
NCGC Assay Protocol Summary: The assay was performed with AML12 cells, using an oleic acid feeding protocol similar to the S3 assay. […] Fluorescence was detected by excitation of the fluorophores with a 488-nm laser on an Acumen Explorer (TTP Lab Tech). […] Cells were detected using channel 3 (575-640 nm) with 5-um width and 100-um depth filters. The ratio of the number of objects in PMT channel 2 over the number of objects in PMT channel 3 was also calculated. […]

Regarding `CCC/C=C/C/C=C/C=C/C=N/NN=O`, the Potency is 499 nM (active).
